SMILES strings stand for the structures. Out of some 2,400 compounds screened, about 430 (18%) were called active. Rule as the data show it: active = activation above about 12%; inactive = the rest. The list is a sample of the results.

This assay can be described thus: nonspecific calcium signal increase, Ga16 cells – cell-based, fluorescence, counter-screen for TAAR1 antagonist project (AID 651953).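 Also: 0% = vehicle wells and 100% = saturating stimulus response.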 The conditions noted are these: Ga16-expressing cells, agonist counterscreen, at 3 µM, stronger effect = higher value. Background: The purpose of a counterscreen is to sort out artefacts and off-target activity.
Turning to `CSC(=S)N/N=C/c1c[nH]c2ccccc12`, the activation was 6.16% (inactive). In the case of `CSc1ncnc2c1ncn2CC(=O)C1CCC2C3CCC4=CC(=O)CCC4(C)C3CCC12C` (stereo not given), the activation is 15.7% (active). For `CSCCC(NC(=O)COc1ccccc1)C(=O)OCC(=O)c1cc2ccccc2o1` (stereo not given), the activation was 7.36% (inactive). `Cc1ccccc1OCC(=O)Nc1ccc(N2CCN(C(=O)C(C)C)CC2)c(Cl)c1`: the activation is 11.8% (active). Consider `NNC(=O)CNC(c1ccccc1)c1cc(Cl)ccc1NC(=O)c1ccccc1` (stereo not given), for which the activation is 9.38% (inactive). Regarding `Cc1nc(N2CCN(c3ccccn3)CC2)c2c(C)c(C(=O)Nc3ccc(F)cc3)sc2n1`, the activation was 8.75% (inactive). For `C[C@H](O)[C@@H]1C(=O)N2CCc3c([nH]c4c(-c5ccc6c(c5)OCO6)cccc34)[C@@H]2C[C@@H]1N(C)C(=O)c1ccco1` the value was 5.11% (inactive); for `O=C(NCCN1C(=O)S/C(=C\c2cccnc2)C1=O)c1ccc(S(=O)(=O)N2CCCC2)cc1`, 2.99% (inactive); for `C=CCC[C@H](Cc1ccc(F)cc1)C(=O)OC[C@H](C)NC(=O)[C@H](CC=C)CC(=O)N(CCO)Cc1ccccc1`, 8.66% (inactive).

In the case of `O=C(Oc1ccc(-c2nnco2)cc1)c1ccc(F)c(S(=O)(=O)N2CCOCC2)c1`, the activation is 11.4% (inactive). For `C=CCC[C@@H](Cc1ccc(F)cc1)C(=O)O[C@H](CNC(=O)[C@H](CC=C)CC(=O)N(CCO)Cc1ccccc1)c1ccccc1` the value was 5.79% (inactive); for `COC(=O)[C@@]1(Sc2ccc(C)cc2)CC(=O)N(c2cccc(SC)c2)[C@@H]1c1ccccc1`, 7.65% (inactive); for `Oc1ccc(/C=N/Nc2nc(-c3ccccc3F)nc3ccccc23)c(O)c1`, 11.9% (active). On to `COc1cc2ccccc2cc1C(=O)Nc1ccc(NC(=O)c2cccs2)cc1`, for which the activation was 7.21% (inactive). For `COc1ccc(/C=C/C(=O)Nc2ccc(C34CC5CC(CC(O)(C5)C3)C4)cc2)cc1OC` the value was 11.4% (inactive); for `O=C(COC(=O)c1ccccc1SCC(=O)N1CCCC1)Nc1ccccc1OC(F)F`, 9.11% (inactive); for `Cc1cccc(NC(=O)c2ccc(COc3ccccc3[N+](=O)[O-])o2)n1`, 4.04% (inactive).

In the case of `O=C(N/N=C/c1ccc(Cl)c(Cl)c1)c1ccc2nc[nH]c2c1`, the activation was 7.7% (inactive). For `Cc1ccc2cccc(OCCCOc3ccccc3CO)c2n1` the value was 7.98% (inactive); for `O=S(=O)(c1cccs1)N1CCCc2nc(-c3ccc(Br)cc3)ccc21`, 5.49% (inactive); for `COc1ccc(NC(=O)c2cc(-c3ccc(C)o3)nc3ccccc23)cc1`, 8.64% (inactive). As to `CSc1nc(-c2ccccc2)nc(C(Cl)Cl)n1`, the activation is 2.33% (inactive). For `Cc1cc(Br)ccc1NC(=O)c1cnc(N2CCN(c3ccccn3)CC2)c2ccccc12` the value was 7.37% (inactive); for `C[C@@H]1CN([C@@H](C)CO)S(=O)(=O)c2ccc(C#Cc3cccc(F)c3)cc2O[C@H]1CN(C)S(=O)(=O)c1cn(C)cn1`, 13.6% (active). For `COC(=O)c1sccc1NC(=O)c1cc(OC)c(OC)c(OC)c1` the value was 5.58% (inactive); for `COc1ccc(C2=NOC(Cn3nc(C(=O)NCc4ccc5c(c4)OCO5)cc3-c3ccccc3)C2)cc1` (stereo not given), 7.98% (inactive). Regarding `C[C@H](NC(=O)c1nc[nH]c1C(=O)NCC(=O)OC(C)(C)C)C(=O)OCc1ccccc1`, the activation was 6.84% (inactive). With `COc1ccc2[nH]c(=O)c(CN(Cc3cccnc3)S(=O)(=O)c3ccccc3F)cc2c1`, the activation is 9.12% (inactive). For `COC(=O)Cc1nnn2c1[C@H](C)[C@H](c1ccccc1Br)OCC2` the value was 9.39% (inactive); for `COc1ccc(CCNC(=O)c2ccc(CS(=O)(=O)c3ccc(Br)cc3)o2)cc1OC`, 13.5% (active). With `CCOc1cc(/C=N/NC(=O)c2cc(-c3ccccc3)nc3ccccc23)ccc1O`, the activation is 7.59% (inactive).

In the case of `CC(=O)c1ccccc1OCc1ccc(C(=O)c2ccccc2)cc1`, the activation is 6.62% (inactive).

With `COc1ccc(C(=O)Nc2cccc(NC(=O)c3ccc(OC)cc3OC)n2)c(OC)c1`, the activation was 8.74% (inactive). As for `O=C(NCCN1CCOCC1)c1ccc(/C=C2\Sc3ccccc3N(Cc3ccc(F)cc3)C2=O)cc1`, the activation is 9.85% (inactive). For `Cc1onc(-c2c(F)cccc2Cl)c1C(=O)Nc1cccc(S(=O)(=O)N2CCCCC2)c1` the value was 9.53% (inactive). With `Cn1c2ccccc2c(=O)c2c(=O)n(Cc3ccco3)c(COc3ccccc3)nc21`, the activation was 11.7% (active). Take `COc1ccc(CCNC2=C(Cl)C(=O)N(Cc3ccccc3)C2=O)cc1OC`: the activation was 10.4% (inactive). For `CCc1ccc2c(c1)NC(=O)C2(C)Cc1ccc(OC(F)(F)F)cc1` (stereo not given) the value was 14.4% (active); for `Cc1cccc(NC(=O)c2nc[nH]c2C(=O)NCC(=O)OCc2ccccc2)c1`, 4.58% (inactive); for `O=C(Nc1ccccc1-c1nnn(CC(=O)N2CCN(c3ccccc3)CC2)n1)c1cccs1`, 8.25% (inactive).

(Values after PubChem BioAssay AID651953 (The Scripps Research Institute Molecular Screening Center, 2012).)
